Autophagy mod = autophagy modulation, high-content screen; MEF GFP-LC3 puncta imaging; test concentration mostly 10 µM; calls only at 10 µM (by protocol); 0.98% of 190,000 active;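 active means percentage of spot-positive cells more than 3 SD above its plate mean, without a fluorescence outlier flag or 80% toxicity; inconclusive means no clear call, values can overlap the other calls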;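 further: spot-positive cell cutoff set from DMSO-treated cells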
Lmaj promast = inhibitors of Leishmania major promastigote growth; Leishmania major promastigotes, resazurin fluorescence viability; inhibition, % at 10 µM; 9% of 200,000 active; in the data active means inhibition above about 50%;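 further: promastigotes grown with compound for 44 hours at 28 °C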
WT yeast gro inh = growth inhibition of WT yeast, mitochondrial fusion screen; mitochondrial fusion phenotypic screen, WT strain; inhibition, % at 10 µM; 2.1% of 190,000 active; in the data active means inhibition above about 58%; tested in S. cerevisiae
INS promoter inh = TRM-6 insulin promoter activity inhibition; TRM-6 cells (human fetal islet line), insulin promoter-eGFP reporter, imaging; reporter expression induced with tamoxifen; inhibition, % at 2 µM; 0.9% of 130,000 active; AID 1273;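 active means inhibition above the mean plus 3 SD, with well images judged a real hit on visual review, cut at about 60% in these data, passing the limit was not always enough; inconclusive means inhibition over the cutoff but images rejected on review; inactive means inhibition not above the cutoff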
Insulin prom up = MIN6 insulin promoter up-regulation; MIN6 insulin promoter-GFP reporter, high-content imaging; hits give high values; z-score at 5 µM; 0.3% of 190,000 active; AID 1625;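 active means z-score above 3 at 5 µM with at least 500 cells counted in the well; inconclusive means wells under 500 cells, flagged as cytotoxic or low count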
The depositor's hits bear a star; i = inactive; ? = inconclusive; / = not tested or not shown; + = active, no number. Hits are enriched below; roughly 11% of the tested compounds scored in any of these assays.

SMILES	Autophagy mod	Lmaj promast	WT yeast gro inh	INS promoter inh	Insulin prom up
COc1ccc(OC)c(/C=C/C(=O)c2ccc(Cl)cc2)c1	i	100.2*	-14.6	/	-0.77
CN(C)S(=O)(=O)c1cccc(NC(=O)c2ccc(OC(F)(F)F)cc2)c1	i	56.9*	13.8	-15.4	-0.04
COc1ccc(/C=C(\C#N)C(=O)OCC(=O)NCc2ccc(Cl)cc2)cc1	i	58.8*	4.9	-37.8	0.88
COc1ccccc1C(=O)Nc1nnc(-c2ccc(Cl)cc2)o1	/	/	28.6	/	0.29
Cc1ccc(CN2CCN(CCC(C)C)C(CCO)C2)s1 (stereo not drawn)	i	6.0	1.3	/	-0.48
CN(C)CCCNC(=O)c1cc(C(=O)c2ccc(F)cc2)c[nH]1	i	-10.7	-19.2	/	-0.39
O=C1CC2(CCCC2)CC(=O)N1CCCCN1CCN(c2ncccn2)CC1	i	59.5*	-2.3	27.3	/
Cc1cc(C)cc(OCC(O)CN2CCN(Cc3ccc4c(c3)OCO4)CC2)c1 (stereo not drawn)	i	90.3*	11.7	?	-0.74
CSC1=NSC2=NC(=O)/C(=C\c3cccs3)C(=N)N12	i	0.1	22.7	79.3*	0.03
CC(C)CCN1CCN(CC#Cc2ccccc2)CC1CCO (stereo not drawn)	i	80.4*	-2.0	/	0.06
CCOc1cc(C)c(S(=O)(=O)Nc2ccc(F)cc2)cc1C	i	58.4*	-3.9	-38.5	/
Fc1cccc(Cc2noc(CN3CCCN(C4Cc5ccccc5C4)CC3)n2)c1	i	87.9*	6.2	-6.7	-0.41
Cc1cccc(NC(=O)CN2C(=O)S/C(=C\C(=O)Nc3ccc(Cl)cc3)C2=O)c1	i	53.5*	2.2	12.0	0.81
CSc1ccc(Cc2ccc(Cl)cc2Cl)nn1	i	-0.9	2.0	26.5	0.62
N#CC1CC(c2ccccc2)=NN1c1ccccc1[N+](=O)[O-] (stereo not drawn)	i	27.5	12.5	/	-0.8
COC(=O)c1ccccc1NC(=O)c1cn(-c2ccc(C)c(C)c2)c(=O)c2ccccc12	i	41.0	-0.9	3.3	-1.23
c1ccc(-c2nc(N3CCCCCC3)nc(-n3ccnc3)n2)cc1	i	96.1*	16.7	30.3	1.24
O=c1c2c([nH]c3ccccc13)CCCCC2	/	/	/	/	-1.08
CCOC(=O)N/N=C(/c1ccccc1)C1CCCCC1	i	6.4	17.7	/	-0.64
O=C(COc1ccc(S(=O)(=O)NC2CCCCC2)cc1)N1CCN(c2ccc(F)cc2)CC1	i	15.7	8.8	/	0.47
COc1ccc(OCC(=O)NNC(=O)c2nn(C)c(=O)c3ccccc23)cc1	i	-2.4	-9.4	21.9	-0.07
O=C(CC1Nc2c3ccccc3nc(=S)n2C1=O)NC1CCCCC1 (stereo not drawn)	i	20.4	-11.2	/	/
COc1cc2ncnc(NCc3ccco3)c2cc1OC	i	7.3	2.9	/	0.15
NC(=O)c1ccccc1NC(=S)NC(=O)CCc1ccccc1	i	-6.3	8.7	-22.9	1.56
CCC(C)(NC=O)C(=O)Nc1c(C)cccc1C (stereo not drawn)	/	/	/	/	0.08
SMILES	Autophagy mod	Lmaj promast	WT yeast gro inh	INS promoter inh	Insulin prom up
O=c1[nH]c(-c2ccccn2)nc2sc(-c3ccccc3)cc12	i	100.5*	75.5*	27.8	-6.56
CC(C)(C)c1ccc(O)c(/C=N\O)c1	i	5.6	-4.4	-21.4	-0.55
Cc1cc(N2C(=O)C=CC2=O)c([N+](=O)[O-])cc1C	i	23.4	61.9*	-163.2	0.57
COc1cccc(C(=O)CN(C(=O)c2ccc(Cl)c(Cl)c2)N2C(=O)C3CCCCC3C2=O)c1 (stereo not drawn)	i	-9.6	16.4	14.3	/
CCOC(=O)c1ccccc1Nc1cn(C(C)=O)c2ccccc12	+	47.7	/	24.1	/
COc1ccc(NC(=O)c2c(F)cccc2F)cc1S(=O)(=O)Nc1ccc(Br)cc1	i	52.0*	9.2	-38.5	-0.08
CC(=O)c1ccc(OC(=O)C(CCS(C)(=O)=O)N2C(=O)c3ccccc3C2=O)cc1 (stereo not drawn)	i	67.4*	-2.3	42.9	1.21
CN(C1CCCCC1)S(=O)(=O)c1ccc(NC(=O)c2ccc(Br)o2)cc1	i	57.0*	15.6	-23.7	0.15
O=S(=O)(c1ccc2nc(SCc3cccc(Cl)c3)[nH]c2c1)N1CCOCC1	i	17.6	2.9	2.0	-0.34
COc1cc(C)ccc1OCCOCCOc1cccc2ccc(C)nc12	i	8.2	4.7	15.4	-0.83
CC(=O)c1ccc(N2CCN(C(=O)Nc3cccc(F)c3)CC2)cc1	i	37.4	-1.6	/	-0.07
CCOC(=O)N1CCN(CC(O)COC2CC(C)CC(C)(C)C2)CC1 (stereo not drawn)	i	92.6*	33.1	-93.5	1.52
COc1ccc(C(CCNCc2ccc(F)cc2)c2ccc(F)cc2)cc1 (stereo not drawn)	i	72.1*	59.2*	/	-0.27
CN1CCN(C(=O)c2cn(-c3ccccc3)nc2-c2cccs2)CC1	i	-4.6	-13.8	/	-0.35
C/C(=N\N1C(=O)c2ccccc2NC1c1ccccc1)c1ccccc1O (stereo not drawn)	i	-7.1	-6.5	/	0.01
C=CCOC(=O)C1=C(C)NC(SCC(=O)N(CC)CC)=C(C#N)C1c1ccco1 (stereo not drawn)	i	81.2*	-1.6	-61.5	-0.64
CCOC(=O)c1c(NC(=O)Cn2ccsc2=N)sc(C)c1C	i	22.8	6.5	/	-1.17
N#Cc1c(C(F)(F)F)cc(-c2ccco2)nc1SCc1ccncc1	i	5.5	21.2	/	1.86
COCCNC(=O)CN(C(=O)Cn1nnc2ccccc21)c1cc(C)cc(C)c1	i	-5.9	-9.2	/	0.53
CCCCCCCCCn1c2c(c(=N)c3c1CCC3)CCCC2	i	100.5*	80.0	-300.0	-2.59
CCOC(=O)c1ccc(NC(=O)C(C)NS(=O)(=O)c2ccc(OC)cc2)cc1 (stereo not drawn)	i	37.1	-5.9	-38.7	0.65
CCN(CC)S(=O)(=O)c1cc(C)ccc1NC(=S)Nc1cccnc1	i	-1.6	-3.2	-57.1	-0.05
COCCN(CCOC)C(=O)c1ccc(SCc2ccc(C)cc2)c([N+](=O)[O-])c1	i	-7.5	5.2	41.7	-0.7
CCN(Cc1ccccc1)S(=O)(=O)c1ccc(C(=O)Nc2nnc(C3CC3)o2)cc1	i	98.2*	47.9	/	1.01
OCCC1CN(CC(c2ccccc2)c2ccccc2)CCN1C1CCCC1 (stereo not drawn)	i	86.9*	-1.1	0.0	-0.38
SMILES	Autophagy mod	Lmaj promast	WT yeast gro inh	INS promoter inh	Insulin prom up
COCCN1CCN(c2cc(-c3ccccc3)nc3cc(-c4cccc(F)c4)nn23)CC1	i	87.4*	77.1*	6.7	-1.87
CN(c1cccc(NC(=O)c2ccc(Cl)c(S(=O)(=O)Nc3ccccc3)c2)c1)S(C)(=O)=O	i	-2.4	-2.8	20.8	0.15
COc1ccccc1N1CCN(C(=O)c2ccc(S(=O)(=O)N3CCCC3)cc2)CC1	i	62.6*	-15.4	27.3	-0.76
CCn1c(=N)n(CC(O)COc2cccc(C)c2)c2ccccc21 (stereo not drawn)	i	57.9*	-2.4	-152.6	-0.79
CC(CCc1ccccc1)NC(=O)CN1CCN(Cc2ccc(Cl)cc2)C1=O (stereo not drawn)	i	-1.8	7.7	/	-0.83
Cc1ccc(N(C(=O)CCl)C(C(=O)NC2CCCCC2)c2cccnc2)cc1C (stereo not drawn)	+	100.4*	-13.0	-163.2	/

Bioassay records as filed in PubChem.
